Data from PubChem BioAssay (NCI).
Several values for one entry are separate records, joined by “and”; a condition that tells them apart may be missing. Equal entries are not always repeated. About 83,000 compounds went through this panel and 20% of them were active in at least one assay; those are over-represented in the sample as a whole.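 Assay: single dose, 48 h. Readout: percent growth (0 = no net growth; negative = cell death). Active: <10.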 Activity calls are given as the source filed them.

Experiments:
Assay in all cases: NCI-60 one-dose screen, 48 h (100 = growth as untreated, 0 = no growth, -100 = all killed)
Details in all cases: 10 µM unless noted
SK-MEL-2 melanoma = tested on: SK-MEL-2 melanoma
SN12C renal = tested on: SN12C renal
UO-31 renal = tested on: UO-31 renal
TK-10 renal = tested on: TK-10 renal
ACHN renal = tested on: ACHN renal
CAKI-1 renal = tested on: CAKI-1 renal
A498 renal = tested on: A498 renal
CCRF-CEM leukemia = tested on: CCRF-CEM leukemia
MOLT-4 leukemia = tested on: MOLT-4 leukemia
SR leukemia = tested on: SR leukemia
RPMI-8226 leukemia = tested on: RPMI-8226 leukemia
OVCAR-8 ovarian = tested on: OVCAR-8 ovarian
OVCAR-5 ovarian = tested on: OVCAR-5 ovarian
OVCAR-4 ovarian = tested on: OVCAR-4 ovarian
SK-OV-3 ovarian = tested on: SK-OV-3 ovarian
IGROV1 ovarian = tested on: IGROV1 ovarian
OVCAR-3 ovarian = tested on: OVCAR-3 ovarian
HS 578T breast = tested on: HS 578T breast
NCI/ADR-RES ovarian = tested on: NCI/ADR-RES ovarian
EKVX NSCLC = tested on: EKVX NSCLC

Row | SMILES | growth (SK-MEL-2 melanoma) | growth (SN12C renal) | growth (UO-31 renal) | growth (TK-10 renal) | growth (ACHN renal) | growth (CAKI-1 renal) | growth (A498 renal) | growth (CCRF-CEM leukemia) | growth (MOLT-4 leukemia) | growth (SR leukemia) | growth (RPMI-8226 leukemia) | growth (OVCAR-8 ovarian) | growth (OVCAR-5 ovarian) | growth (OVCAR-4 ovarian) | growth (SK-OV-3 ovarian) | growth (IGROV1 ovarian) | growth (OVCAR-3 ovarian) | growth (HS 578T breast) | growth (NCI/ADR-RES ovarian) | growth (EKVX NSCLC)
1 | O=C1NC(=O)C2(CCc3ccccc32)N1 (centres undefined) | 129% (inactive) and 51.4% (inactive) | 104% (inactive) and 95.1% (inactive) | 101% (inactive) and 85.3% (inactive) | 105% (inactive) and 99.5% (inactive) | 111% (inactive) and 96.7% (inactive) | 98.4% (inactive) and 89.7% (inactive) | 94.4% (inactive) | 118% (inactive) and 94.2% (inactive) | 101% (inactive) and 83.3% (inactive) | 111% (inactive) and 95.6% (inactive) | 106% (inactive) and 95.6% (inactive) | 110% (inactive) and 102% (inactive) | 108% (inactive) and 78.7% (inactive) | 103% (inactive) and 108% (inactive) | 114% (inactive) and 101% (inactive) | 119% (inactive) and 106% (inactive) | 99.5% (inactive) and 114% (inactive) | 121% (inactive) | 109% (inactive) and 92.5% (inactive) | –
2 | O=C1c2ccccc2C(=O)N1/N=C/c1ccc2c(c1)OCO2 | 95.1% (inactive) | 86.3% (inactive) | 81.2% (inactive) | 102% (inactive) | 94.2% (inactive) | 110% (inactive) | 81.4% (inactive) | 93.1% (inactive) | 86.3% (inactive) | 82% (inactive) | 88.5% (inactive) | 100% (inactive) | 93.1% (inactive) | 113% (inactive) | 97.5% (inactive) | – | 108% (inactive) | 78.7% (inactive) | 110% (inactive) | –
3 | O=C(CN1CCN(c2cc3c(cc2F)c(=O)c(C(=O)O)cn3C2CC2)CC1)Nc1ccc(Cl)cc1 | 94.8% (inactive) and 106% (inactive) | 90.1% (inactive) and 90.6% (inactive) | 7.15% (active) and 16% (inactive) | 86.1% (inactive) and 127% (inactive) | 53.2% (inactive) and 84.4% (inactive) | 67.2% (inactive) and 77.6% (inactive) | 68.6% (inactive) and 45.8% (inactive) | 77.4% (inactive) and 92.6% (inactive) | 96.5% (inactive) and 92.7% (inactive) | 71.1% (inactive) and 71.4% (inactive) | 72.2% (inactive) | 78.8% (inactive) and 95% (inactive) | 105% (inactive) and 96% (inactive) | 85.3% (inactive) and 83.2% (inactive) | 63.4% (inactive) and 82.2% (inactive) | 93.8% (inactive) and 97.3% (inactive) | 94.4% (inactive) and 102% (inactive) | 87.7% (inactive) and 93.6% (inactive) | 101% (inactive) and 96.9% (inactive) | –
4 | Nc1ccccc1Nc1ccccc1 | 133% (inactive) and 78.1% (inactive) | 70% (inactive) and 72.6% (inactive) | 45.3% (inactive) and 49.6% (inactive) | 111% (inactive) and 88.4% (inactive) | 85.5% (inactive) and 75.2% (inactive) | 73.3% (inactive) | 105% (inactive) | 31.8% (inactive) and 25.3% (inactive) | 53.5% (inactive) and 88.3% (inactive) | 68.2% (inactive) and 72.1% (inactive) | 42.3% (inactive) and 29.1% (inactive) | 95.7% (inactive) and 92.3% (inactive) | 129% (inactive) and 115% (inactive) | – | 114% (inactive) and 106% (inactive) | 100% (inactive) and 109% (inactive) | 79.8% (inactive) and 57% (inactive) | 89.1% (inactive) and 102% (inactive) | 88% (inactive) and 84.7% (inactive) | –
5 | CCN(CC)CCC(CNc1c2ccc([N+](=O)[O-])cc2nc2cc(OC)c(OC)cc12)c1ccccc1 (centres undefined) | -11.9% (active) and -77.5% (active) | -27.1% (active) and -91.6% (active) | -73.9% (active) and -99.4% (active) | -4.61% (active) and -89.9% (active) | -58.9% (active) and -76.9% (active) | 8.78% (active) and -76.1% (active) | -16.9% (active) | 1.82% (active) and -50.9% (active) | 5.7% (active) | -14.8% (active) | -5.85% (active) and -73% (active) | 6.28% (active) and -80.7% (active) | -13.3% (active) and -83.9% (active) | -53.2% (active) and -94.6% (active) | 27.3% (inactive) and -64.1% (active) | -49.8% (active) and -64% (active) | -38% (active) and -100% (active) | 44.4% (inactive) | 30.5% (inactive) and -58.4% (active) | –
6 | CN(C)CCCNC1=C(Cl)C(=O)c2ccccc2C1=O | 87.6% (inactive) and -34.4% (active) | 67.1% (inactive) and -98.3% (active) | 73.8% (inactive) and 47.6% (inactive) | 120% (inactive) and 116% (inactive) | 92.7% (inactive) and 92.5% (inactive) | 91.3% (inactive) and 104% (inactive) | 103% (inactive) and 85.4% (inactive) | 80% (inactive) and 81.3% (inactive) | 57% (inactive) and 79.3% (inactive) | -18.8% (active) | 65% (inactive) and 45.5% (inactive) | 68% (inactive) and -60.7% (active) | 98.4% (inactive) and 98.8% (inactive) | 17.7% (inactive) and -100% (active) | 88.9% (inactive) and 95.9% (inactive) | -52.5% (active) and -98.8% (active) | 19.8% (inactive) and -44.6% (active) | 9.81% (active) | 103% (inactive) and 78.7% (inactive) | –
7 | ClC/C=C/CSc1ncnc2nc[nH]c12 | 5.9% (active) and 112% (inactive) | 105% (inactive) and 100% (inactive) | 85.9% (inactive) and 87.1% (inactive) | 108% (inactive) | 103% (inactive) and 99.2% (inactive) | 106% (inactive) and 111% (inactive) | 91.4% (inactive) and 117% (inactive) | 90.7% (inactive) | 93.7% (inactive) and 85.3% (inactive) | 74.4% (inactive) | 98.7% (inactive) | – | 112% (inactive) and 104% (inactive) | – | 95% (inactive) and 107% (inactive) | 113% (inactive) and 101% (inactive) | 119% (inactive) and 114% (inactive) | 105% (inactive) and 119% (inactive) | 106% (inactive) and 108% (inactive) | –
8 | CN1C(=O)C(N=Nc2ccc([N+](=O)[O-])cc2)SC1=S (centres undefined) | 52.2% (inactive) and 60.1% (inactive) | 62.4% (inactive) and 69.3% (inactive) | 37.2% (inactive) and 49.9% (inactive) | 86.8% (inactive) and 101% (inactive) | 51.8% (inactive) and 56.5% (inactive) | – | 85.5% (inactive) and 89.6% (inactive) | 54.5% (inactive) and 40.8% (inactive) | – | – | 32.7% (inactive) and 10.8% (inactive) | 70.7% (inactive) and 72.4% (inactive) | 56.2% (inactive) and 51.5% (inactive) | 65.8% (inactive) and 76.7% (inactive) | 66.6% (inactive) and 69.2% (inactive) | 56.7% (inactive) and 71.7% (inactive) | 59.3% (inactive) and 62.7% (inactive) | 72.6% (inactive) and 71% (inactive) | 45.7% (inactive) and 15.5% (inactive) | 117% (inactive) and 82% (inactive)
9 | O=C(O)CSCc1nc2ccccc2[nH]1 | 105% (inactive) | 93.1% (inactive) | 93.3% (inactive) | 121% (inactive) | 99.8% (inactive) | 107% (inactive) | 97% (inactive) | 93.7% (inactive) | 99.5% (inactive) | 96.5% (inactive) | 94% (inactive) | 113% (inactive) | 110% (inactive) | 107% (inactive) | 113% (inactive) | – | 106% (inactive) | 102% (inactive) | 101% (inactive) | –
